The nature of experiment [1]: APR_HepG2_CellLoss_72hr: Apredica 72-hour HepG2 Assay for Cell Loss (AID 2282915). The settings on record: high-content imaging. In a few lines:
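HepG2 cells were exposed for 72 hr to compounds at 0.39–200 uM (ten concentrations, duplicate) in 0.5% v/v final DMSO. Nuclei were stained with Hoechst 33342 after 3.7% formaldehyde fixation, imaged at 20x, and counted; fits bidirectional versus DMSO.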

Experiment [2] can be described thus: APR_HepG2_P-H2AX_72hr: Apredica 72-hour HepG2 Assay for H2AX Phosphorylation (AID 2282916).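 Also: phospho-histone H2A.x immunostain intensity per cell marking DNA damage.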 Particulars: imaging, actives raise or lower the signal. A digest of the protocol: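 HepG2 human liver cells were exposed for 72 hr to compounds at 0.39–200 uM (10 concentrations, duplicate per plate) in 0.5% v/v DMSO. Fixed, permeabilized cells were immunolabeled for phospho-histone H2A.x with Hoechst 33342 and imaged by HCS fluorescence; bidirectional fit versus DMSO.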

Experiment [3] in a line: APR_HepG2_MitoMembPot_72hr: Apredica 72-hour HepG2 Assay for Mitochondrial Membrane Potential (AID 2282917). The settings on record: imaging, actives raise or lower the signal. A digest of the protocol: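 HepG2 cells exposed 72 h to compounds at 0.39–200 uM (0.5% v/v DMSO, duplicates); MitoTracker Red CMXRos 250 nM loaded 30 min before 3.7% formaldehyde fixation, imaged by HCS fluorescence. Bidirectional fit versus DMSO.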

A short description of experiment [4]: APR_HepG2_MitoticArrest_72hr: Apredica 72-hour HepG2 Assay for Mitotic Arrest (AID 2282918). The settings on record: high-content imaging, actives raise or lower the signal. In a few lines: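 Mitotic arrest in HepG2 is scored from phospho-histone H3 staining after 72 hr dosing across 0.39–200 uM, with DMSO at 0.5% v/v. Nuclei are identified by Hoechst 33342 and fluorescence intensity is quantified per cell.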

The nature of experiment [5]: APR_HepG2_MicrotubuleCSK_72hr: Apredica 72-hour HepG2 Assay for Microtubule CSK Stabilty (AID 2282919). The settings on record: HepG2 microtubule cytoskeleton, high-content imaging, actives raise or lower the signal. In a few lines: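 HepG2 human liver cells were dosed for 72 h at ten concentrations from 0.39 to 200 uM in duplicate (0.5% v/v DMSO final). Fixed, permeabilized cells were immunostained for alpha-tubulin (Cy5) with a Hoechst counterstain and imaged at 20x.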

Experiment [6] can be described thus: APR_HepG2_P-H2AX_24hr: Apredica 24-hour HepG2 Assay for H2AX Phosphorylation (AID 2282920). Particulars: high-content imaging, actives raise or lower the signal. In a few lines: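 Signal comes from a FITC-labeled secondary detecting phospho-histone H2A.x in fixed HepG2 cells, quantified by automated imaging at 20x. Dosing ran 24 hr across 0.39–200 uM with 0.5% v/v DMSO.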

Experiment [7] is described as follows: APR_HepG2_StressKinase_72hr: Apredica 72-hour HepG2 Assay for Stress Kinase (AID 2282921). Particulars: HepG2 stress kinase (phospho-c-Jun) imaging, actives raise or lower the signal. A digest of the protocol: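 Cells were exposed for 72 h to ten concentrations (0.39–200 uM, duplicate) at 0.5% v/v DMSO final, then fixed with 3.7% formaldehyde, permeabilized and immunostained for phospho-c-Jun (Cy3 secondary) with Hoechst nuclear counterstain.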

Experiment [8] can be described thus: APR_HepG2_StressKinase_24hr: Apredica 24-hour HepG2 Assay for Stress Kinase (AID 2282922). Particulars: HepG2 stress kinase (phospho-c-Jun) imaging, actives raise or lower the signal. In a few lines: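 HepG2 cells exposed 24 hr to compound at 0.39–200 uM (10 concentrations, duplicate), 0.5% v/v DMSO final. Fixed in 3.7% formaldehyde, permeabilized with Triton X-100, immunolabeled for phospho-c-Jun with Hoechst 33342; HCS fluorescence imaging, bidirectional fit versus DMSO.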

A short description of experiment [9]: APR_HepG2_p53Act_72hr: Apredica 72-hour HepG2 Assay for p53 Activation (AID 2282923).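 Also: average cellular p53 protein immunofluorescence intensity in HepG2 cells.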 The settings on record: high-content imaging, actives raise or lower the signal. A digest of the protocol:
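Cells were dosed for 72 hr with compounds at 0.39–200 uM in duplicate (final DMSO 0.5% v/v), then fixed in 3.7% formaldehyde, permeabilized with Triton X-100 and immunostained for p53 (Cy5) with Hoechst 33342 nuclear counterstain.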

The nature of experiment [10]: APR_HepG2_MitoMass_72hr: Apredica 72-hour HepG2 Assay for Mitochondrial Mass (AID 2282924).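 Also: MitoTracker Red CMXRos stain intensity per cell imaged as mitochondrial mass.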 Particulars: high-content imaging, actives raise or lower the signal. In a few lines:
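HepG2 cells were exposed for 72 hr to compounds at 0.39–200 uM (ten concentrations, duplicate, 0.5% v/v DMSO final). Live cells were stained with 250 nM MitoTracker Red CMXRos for 30 min, then fixed in 3.7% formaldehyde and imaged by HCS fluorescence.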

Experimental findings from PubChem BioAssay (EPA / NIEHS) are described below.

Calls of active or inactive are those of the source. The calls were made as follows: active = hit-call score of the fitted dose curve at least 0.9, where 1 is the maximum; inactive = score below 0.9.

With `[N-]=[N+]=[N-]`, the compound was called inactive in experiment [1], in experiment [2], in experiment [3], in experiment [4], in experiment [5] and in experiment [6]. The result in experiment [7], in [8], in experiment [9] and in experiment [10] was inactive.
Consider `CCOC(=O)c1ccccc1C(=O)OCC`, for which the outcome in experiment [1], in experiment [2], in experiment [3], in experiment [4], in [5] and in experiment [6] was inactive. Moreover, the result in experiment [7], in [8], in [9] and in [10] was inactive.
`ClC1=C(Cl)C2(Cl)C3C(Cl)C(Cl)CC3C1(Cl)C2(Cl)Cl` (stereo not given): the AC50 in [1] is 60.9 µM (active); in [2], 108 µM (active); in experiment [3] it was 27.1 µM (active); in experiment [4], 53.5 µM (active); in experiment [5], 98.6 µM (active); in experiment [6], 72.8 µM (active). Further, the AC50 in [7] was 109 µM (active); in experiment [8] it was 96.7 µM (active); in [9] it was 98.4 µM (active); in experiment [10], 136 µM (active).
In the case of `Cc1ccc(N)cc1N`, the call in experiment [1], in experiment [2], in experiment [3], in [4], in [5] and in [6] was inactive. The call in experiment [7], in [8], in experiment [9] and in experiment [10] was inactive.
As for `O=P(Oc1ccccc1)(Oc1ccccc1)Oc1ccccc1`, the AC50 in experiment [1] was 63.2 µM (active); in [2], 66.4 µM (active); in experiment [4] it was 62 µM (active); in experiment [5], 79.4 µM (active); in experiment [6], 70.9 µM (active); in [9] it was 68.3 µM (active). Also, the compound was called inactive in experiment [3], in experiment [7], in experiment [8] and in experiment [10].
Consider `CCCN(CCC)c1c([N+](=O)[O-])cc(C(C)C)cc1[N+](=O)[O-]`, for which the AC50 in [1] is 43.1 µM (active); in experiment [2] it was 52.1 µM (active); in [3], 46.9 µM (active); in experiment [4], 31.6 µM (active); in experiment [5], 41.2 µM (active); in experiment [9], 44.1 µM (active). The AC50 in experiment [10] was 40.9 µM (active). Also, the outcome in experiment [6], in [7] and in experiment [8] was inactive.
Take `CCC1(c2ccccc2)C(=O)N=C(O)NC1=O` (stereo not given): the outcome in experiment [1], in experiment [2], in experiment [3], in [4], in experiment [5] and in experiment [6] was inactive. The compound was classed as inactive in [7], in experiment [8], in experiment [9] and in [10].
For the compound `ClC(Cl)(Cl)c1ccccc1`, the result in experiment [1], in experiment [2], in [3], in experiment [4], in [5] and in experiment [6] was inactive. The call in experiment [7], in experiment [8], in experiment [9] and in experiment [10] was inactive.
For `CCC(C)(C)c1ccc(O)cc1`, the AC50 in [1] was 108 µM (active); in [3] it was 56.4 µM (active); in experiment [4], 121 µM (active); in experiment [9] it was 105 µM (active); in [10] it was 88 µM (active). Further, the call in experiment [2], in experiment [5], in [6], in experiment [7] and in experiment [8] was inactive.
For `O=[N+]([O-])c1ccccc1`, the call in [1], in [2], in experiment [3], in [4], in experiment [5] and in experiment [6] was inactive. Further, the compound was classed as inactive in experiment [7], in experiment [8], in experiment [9] and in experiment [10].
Turning to `CC(C)(C)OOC(C)(C)C`, the result in experiment [1], in experiment [2], in [3], in experiment [4], in experiment [5] and in [6] was inactive. The compound was classed as inactive in [7], in [8], in experiment [9] and in experiment [10].
For `CCCCN(CCCC)N=O`, the compound was classed as inactive in [1], in [2], in [3], in experiment [4], in experiment [5] and in [6]. The call in [7], in [8], in experiment [9] and in experiment [10] was inactive.
With `OCC1CO1` (stereo not given), the compound was called inactive in [1], in [2], in [3], in [4], in experiment [5] and in [6]. In addition, the compound was called inactive in experiment [7], in experiment [8], in [9] and in experiment [10].
As to `Cc1cccc(N)c1`, the result in [1], in experiment [2], in [3], in [4], in [5] and in experiment [6] was inactive. For the same compound, the compound was classed as inactive in [7], in experiment [8], in [9] and in [10].
Consider `CCOS(=O)(=O)OCC`, for which the call in experiment [1], in [2], in [3], in [4], in [5] and in experiment [6] was inactive. Further, the compound was classed as inactive in [7], in experiment [8], in experiment [9] and in [10].
As for `CCOc1ccc(C(C)(C)COCc2cccc(Oc3ccccc3)c2)cc1`, the figures for the half-maximal activity concentration (AC50) in [1] and in experiment [4] were 68.3 µM (active) and 66.6 µM (active), respectively. Also, the result in experiment [2], in experiment [3], in experiment [5], in experiment [6], in experiment [7] and in [8] was inactive. The call in [9] and in experiment [10] was inactive.
Turning to `O=P1(N(CCCl)CCCl)NCCCO1` (stereo not given), the call in experiment [1], in experiment [2], in [3], in [4], in experiment [5] and in [6] was inactive. In addition, the outcome in experiment [7], in experiment [8], in experiment [9] and in experiment [10] was inactive.
`c1nc[nH]n1`: the outcome in experiment [1], in experiment [2], in experiment [3], in experiment [4], in experiment [5] and in experiment [6] was inactive. In addition, the outcome in [7], in experiment [8], in experiment [9] and in [10] was inactive.
As for `Nc1ccc(Cl)cc1`, the outcome in experiment [1], in experiment [2], in experiment [3], in experiment [4], in experiment [5] and in [6] was inactive. Besides, the outcome in experiment [7], in experiment [8], in experiment [9] and in [10] was inactive.
With `c1ccc(OP(Oc2ccccc2)Oc2ccccc2)cc1`, the result in experiment [1], in experiment [2], in experiment [3], in experiment [5], in experiment [6] and in experiment [7] was inactive. The compound was called inactive in experiment [8], in [9] and in experiment [10]. Also, the AC50 in [4] is 113 µM (active).

The AC50 is the concentration at which the activity in the assay is half-maximal.
